From PubChem BioAssay AID720597 (Broad Institute, 2013)
Measured potencies and affinities stand elsewhere.

Each compound was assayed against NAD-dependent protein deacylase sirtuin-5, mitochondrial (Homo sapiens) (UniProt Q9NXA8) (assay: blockers of sirtuin-5 peptide desuccinylation – biochemical, fluorescence imaging, cherry-pick, set 6, dose response (AID 720597;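 further: lower AMC signal can also come from blocking the trypsin step; 0% = median of neutral control wells and -100% = median of positive control wells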)). Conditions: Purified SirT5, succinyl-peptide-AMC/trypsin fluorescence; series mostly up to 15 µM; activity change, negative = inhibition: at the top concentration;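 active means fitted half-maximal dose no more than twice the top valid tested dose, for compounds that lower signal; inconclusive means fit invalid, or curve flat with activity between -70 and -30; inactive means potency past limit, curve flat within ±30, or signal increasing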.
Chain of NAD-dependent protein deacylase sirtuin-5, mitochondrial (Homo sapiens) (Q9NXA8 whole entry, looked up): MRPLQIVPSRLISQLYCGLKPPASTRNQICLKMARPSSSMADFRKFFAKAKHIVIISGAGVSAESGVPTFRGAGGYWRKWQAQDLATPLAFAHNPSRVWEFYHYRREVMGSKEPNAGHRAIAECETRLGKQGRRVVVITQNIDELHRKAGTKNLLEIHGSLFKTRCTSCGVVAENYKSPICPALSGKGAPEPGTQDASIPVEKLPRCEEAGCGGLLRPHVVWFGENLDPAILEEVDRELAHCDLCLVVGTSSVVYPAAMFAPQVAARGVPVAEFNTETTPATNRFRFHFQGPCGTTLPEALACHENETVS

Activity change, negative = inhibition, inactive:
COc1cccc(S(=O)(=O)N(C)C[C@H]2Oc3cc(C4=CCCCC4)ccc3S(=O)(=O)N([C@@H](C)CO)C[C@@H]2C)c1 21.9%, COc1ccc(S(=O)(=O)N(C)C[C@H]2OCCCC[C@H](C)Oc3ccc(NS(=O)(=O)c4ccc(C)cc4)cc3C(=O)N([C@H](C)CO)C[C@@H]2C)cc1 31.8%, COc1cccc(C(=O)Nc2ccc3c(c2)C(=O)N(C)C[C@H](OC)[C@@H](C)CN(CCc2ccccc2)[C@@H](C)CO3)c1 -22.3%, COc1ccc(C#Cc2ccc([C@@H]3[C@H](CO)N4C(=O)CN(C(=O)c5cccnc5)C[C@@H]34)cc2)cc1 -0.496%, CCCC(=O)Nc1ccc2c(c1)OC[C@H](C)N(Cc1ccccc1)C[C@@H](C)[C@H](OC)CN(C)C2=O -11.5%, COc1ccc(S(=O)(=O)N(C)C[C@@H]2OCCCC[C@@H](C)Oc3ccc(NS(=O)(=O)c4ccc(F)cc4)cc3C(=O)N([C@@H](C)CO)C[C@H]2C)cc1 -22.5%, CCCNC(=O)N1[C@H](CO)[C@@H](c2ccccc2)C12CN(C(=O)CC1CC1)C2 2.41%
